For 16 compounds, composite z-score and z-score results are on record in PubChem BioAssay.

Assay [1] concerns XIP peptide (Xip251-270) binding. Description: XIP fragment 251-270 binding compounds – biochemical, small-molecule microarray, fluorescence 635/667 nm, 0.1 µg/mL protein, primary screen (AID 1182). The conditions noted are these: fluorescent protein binding, 635 nm, higher = more signal, called active from +8 up or from −8 down.
In assay [2] the test system is XIP peptide (Xip251-270). Description: compounds binding XIP fragment 251-270 – biochemical, small-molecule microarray, fluorescence 635/667 nm, 0.5 µg/mL protein, primary screen (AID 1183). The conditions noted are these: fluorescence 635 nm, higher = more signal.
A short description of assay [3]: blood-stage malaria parasite viability loss – strain 3D7, DAPI fluorescence, 100 nL, primary screen (AID 1184).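 Note: parasites grown inside human red blood cells in medium with human serum.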 The settings on record: P. falciparum 3D7 growth, 3 d, higher = more signal.
Assay [4] deals with Homeobox protein Hox-A13 (Mus musculus) (UniProt Q62424). The assay is described as follows: disruptors of Hoxa13 oligonucleotide interaction – biochemical, fluorescence polarization, labeled oligonucleotide, primary screen (AID 1185). The settings on record: Hoxa13:DNA binding, 15 min, higher = more signal, called active from +8 up or from −8 down.
Sequence of Homeobox protein Hox-A13 (Mus musculus) (Q62424 whole entry, looked up): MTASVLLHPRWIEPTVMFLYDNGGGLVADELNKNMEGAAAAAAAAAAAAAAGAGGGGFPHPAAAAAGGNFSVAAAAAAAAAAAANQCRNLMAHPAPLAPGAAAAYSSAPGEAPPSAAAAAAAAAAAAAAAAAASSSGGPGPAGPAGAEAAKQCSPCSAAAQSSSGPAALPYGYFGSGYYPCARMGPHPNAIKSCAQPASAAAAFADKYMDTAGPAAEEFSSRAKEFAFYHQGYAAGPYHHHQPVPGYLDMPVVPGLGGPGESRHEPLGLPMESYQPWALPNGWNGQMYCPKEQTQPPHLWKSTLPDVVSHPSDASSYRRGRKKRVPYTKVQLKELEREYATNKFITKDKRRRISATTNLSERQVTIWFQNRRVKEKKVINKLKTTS
Assay [5] can be described thus: blockers of DNA damage checkpoint Chk1 activation – imaging, HeLa, hydroxyurea, phospho-Chk1 antibody, percent positive cells, primary screen (AID 1186). The settings on record: hydroxyurea-induced phospho-Chk1 immunofluorescence imaging, higher = more signal.
Assay [6] is described as follows: blockers of DNA damage checkpoint Chk1 activation – imaging, HeLa, hydroxyurea, phospho-Chk1 nuclear intensity, primary screen (AID 1187). The settings on record: hydroxyurea-induced phospho-Chk1 immunofluorescence imaging, higher = more signal.

The source made the active and inactive calls. Unless noted, the rule behind the calls is not given here.

With `CC(C)C[C@@H]1NC(=O)[C@@H]2C[C@H](C(=O)NCCCCCCNC(=O)CS)[C@H](c3ccc(O)cc3)N2C1=O`, the composite z-score is 3.03 (inactive) in assay [1] and 0.843 in assay [2]. The z-score was -1.19 in assay [3], -2.01 (inactive) in assay [4], -0.265 (inactive) in assay [5] and -0.1 (inactive) in assay [6].
For `C[C@]1(C(=O)NCC(F)(F)F)c2ccccc2C(=O)N(Cc2cc(C(F)(F)F)cc(C(F)(F)F)c2)[C@H]1c1ccc(CO)cc1`, the composite z-score is 0.0939 (inactive) in assay [1] and 0.21 in assay [2]. Further, the z-score in assay [3] is 0.528; in assay [4], -3.48 (inactive); in assay [5] it was -0.496 (inactive); in assay [6], -0.308 (inactive).
For the compound `C[C@]1(C(=O)NC2CC2)c2ccccc2C(=O)N(Cc2cc(F)cc(C(F)(F)F)c2)[C@H]1c1ccc(CO)cc1`, the composite z-score in assay [1] was 0.431 (inactive); in assay [2] it was 0.883. The z-score was 0.0713 in assay [3], -3.51 (inactive) in assay [4], 0.361 (inactive) in assay [5] and 0.529 (inactive) in assay [6].
On to `C=CCC(OC(C)=O)[C@@H]1[C@@H](N(Cc2ccc(-c3ccccc3)cc2)C(=O)Cc2ccc(OC)cc2)c2cc(OCCCO)ccc2N1C(=O)c1ccc2ccccc2c1` (stereo partly specified), for which the composite z-score in assay [1] is -0.965 (inactive); in assay [2], -0.0698. Also, the z-score in assay [3] was -2.9; in assay [4], -1.72 (inactive); in assay [5] it was 0.443 (inactive); in assay [6] it was 0.209 (inactive).
Consider `CCOC(=O)C=C1C[C@@H](c2cccc([N+](=O)[O-])c2)O[C@@H](c2cccc([N+](=O)[O-])c2)O1`, for which the composite z-score in assay [1] was 0.232 (inactive); in assay [2] it was 0.673. Also, the z-score was -2.18 in assay [3], 0.392 (inactive) in assay [4], -0.447 (inactive) in assay [5] and -0.443 (inactive) in assay [6].
`C#CCN(C(=O)OC(C)(C)C)[C@H](CO)c1ccccc1`: the composite z-score in assay [1] is -0.235 (inactive); in assay [2] it was -0.182. Moreover, the z-score in assay [3] is -0.333; in assay [4], -3.85 (inactive); in assay [5] it was -0.306 (inactive); in assay [6], -0.368 (inactive).
Turning to `CC(C)C[C@@H]1NC(=O)[C@@H]2C[C@H](C(=O)NCCCCCNC(=O)CS)[C@H](c3ccc(O)cc3)N2C1=O`, the composite z-score in assay [1] is 0.741 (inactive); in assay [2] it was 0.56. Further, the z-score in assay [3] is -1.13; in assay [4] it was -0.472 (inactive); in assay [5] it was 0.581 (inactive); in assay [6], 0.313 (inactive).
As to `COc1ccc([Si](C)(C)[C@H]2[C@H](CC(=O)N(CCO)Cc3ccccc3)O[C@@]3(C(=O)N(Cc4cccc(N5CCCCC5=O)c4)c4ccccc43)[C@@H]2C)cc1`, the composite z-score in assay [1] was 2.13 (inactive); in assay [2], 0.587. Moreover, the z-score in assay [3] was -2.59; in assay [4], -0.38 (inactive); in assay [5], -0.929 (inactive); in assay [6], -0.607 (inactive).
Consider `COC(=O)C(CC#Cc1ccc2c(c1)[C@]1(C(=O)N2)[C@H](c2ccccc2OCCO)N2[C@H](c3ccccc3)[C@H](c3ccccc3)OC(=O)[C@H]2[C@@H]1C(=O)N1CCN(c2ncccn2)CC1)C(=O)OC`, for which the results for the composite z-score in assay [1] and in assay [2] were -0.0996 (inactive) and 0.539, respectively. In addition, the z-score in assay [3] is -2.27; in assay [4] it was -1.41 (inactive); in assay [5], 0.0162 (inactive); in assay [6] it was -0.581 (inactive).
As for `CCCNC(=O)[C@@]1(Sc2ccc(C)cc2)CC(=O)N(Cc2cc(C(F)(F)F)cc(C(F)(F)F)c2)[C@@H]1c1ccc(CO)cc1`, the composite z-score in assay [1] is -0.0515 (inactive); in assay [2] it was 0.136. In addition, the z-score is -1.1 in assay [3], -0.323 (inactive) in assay [4], -0.0515 (inactive) in assay [5] and 0.0821 (inactive) in assay [6].
With `COc1ccc([Si](C)(C)[C@H]2[C@H](CC(=O)N3CCC[C@H]3CO)O[C@@]3(C(=O)N(C)c4ccccc43)[C@@H]2C)cc1`, the composite z-score was -0.216 (inactive) in assay [1] and 0.924 in assay [2]. For the same compound, the z-score was 1.07 in assay [3], -3.41 (inactive) in assay [4], -0.529 (inactive) in assay [5] and -0.766 (inactive) in assay [6].
With `CCOC(=O)C[C@H]1[C@H](OC(=O)c2ccc(-c3ccccc3)cc2)[C@@H](NC(=O)C2CCCCC2)c2cc(OCCCO)ccc2N1C(=O)Cc1ccc(OC)cc1`, the values for the composite z-score in assay [1] and in assay [2] were -0.344 (inactive) and -0.355, respectively. Besides, the z-score in assay [3] is -0.0911; in assay [4], -2.2 (inactive); in assay [5], -0.0566 (inactive); in assay [6], 0.295 (inactive).
As to `CC(C)c1ccc(NN2C(C(O)c3ccccc3)C=CC3C(=O)N(c4ccccc4)C(=O)C32)cc1` (stereo unspecified), the composite z-score in assay [1] is 0.542 (inactive); in assay [2], 0.602. Moreover, the z-score is -0.164 in assay [3], -1.36 (inactive) in assay [4], -1.43 (inactive) in assay [5] and -1.77 (inactive) in assay [6].
On to `COCCCNC(=O)[C@]1(Cc2ccccc2N=[N+]=[N-])N=C(c2ccc(OCCCO)cc2)O[C@@H]1c1ccccc1`, for which the composite z-score in assay [1] is 1.22 (inactive); in assay [2], 0.77. In addition, the z-score in assay [3] was -2.17; in assay [4], -2.62 (inactive); in assay [5] it was -0.129 (inactive); in assay [6] it was 0.0037 (inactive).
`O=C1O[C@H](c2ccccc2)[C@H](c2ccccc2)N2[C@H]1[C@@H](C(=O)O)[C@]1(C(=O)Nc3ccc(C#CC4(O)CCCCCC4)cc31)[C@H]2c1ccccc1OCCO`: the values for the composite z-score in assay [1] and in assay [2] were 0.168 (inactive) and 0.779, respectively. Also, the z-score in assay [3] is -0.21; in assay [4], -5.71 (inactive); in assay [5], 0.152 (inactive); in assay [6], 0.579 (inactive).
With `C=C(CC1([C@@H](NP(=O)(c2ccccc2)c2ccccc2)[C@H]2C[C@@H]2CCCC)CC1)c1cccc(OC)c1`, the composite z-score is -0.68 (inactive) in assay [1] and -0.207 in assay [2]. In addition, the z-score in assay [3] is -0.0814; in assay [4], -1.55 (inactive); in assay [5] it was 0.731 (inactive); in assay [6], 0.788 (inactive).
